Reference: PubChem BioAssay (NCATS)
Values joined by “and” are separate entries in the source; they are usually repeats but may differ in a detail not shown here. Identical values can stand only once. Inconclusive results are not listed. Active and inactive are the calls of the source. The call rests on the fitted dose curve; in most records, active means well fitted activation curve with a large enough effect; inconclusive means small, poorly fitted or top-dose-only effect; inactive means no such curve, though single readings can be large or run the other way.

Target: Cellular tumor antigen p53 (Homo sapiens) (UniProt P04637)
Sequence (P04637 whole entry, looked up): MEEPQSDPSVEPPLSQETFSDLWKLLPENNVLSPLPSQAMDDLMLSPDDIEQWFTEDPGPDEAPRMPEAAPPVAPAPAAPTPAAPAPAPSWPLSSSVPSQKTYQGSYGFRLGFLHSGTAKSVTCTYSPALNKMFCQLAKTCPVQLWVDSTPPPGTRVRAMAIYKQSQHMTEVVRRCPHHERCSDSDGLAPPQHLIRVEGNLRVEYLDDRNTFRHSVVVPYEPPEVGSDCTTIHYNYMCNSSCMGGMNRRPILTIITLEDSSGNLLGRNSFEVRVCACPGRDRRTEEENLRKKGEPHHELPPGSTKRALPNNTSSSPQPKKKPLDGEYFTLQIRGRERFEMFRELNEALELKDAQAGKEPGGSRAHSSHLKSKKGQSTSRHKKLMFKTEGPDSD
Assay: Primary qHTS for small molecule compounds that upregulate eGFP-tagged delta133p53alpha (in N-terminal) cells. (AID 2060322);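 further: cells pre-induced with doxycycline then dosed without doxycycline; series mostly up to about 56 µM; 0% = DMSO vehicle and 100% = reference activator; nearly all actives have a fitted effect of over 75% in size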
Conditions: NCI-H358 eGFP-delta133p53alpha fluorescence, 24 h; activation: hits give high values
Outline: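 NCI-H358 cells pre-induced 24 h with 10 ng/ml doxycycline for eGFP-delta133p53alpha, plated dox-free and exposed 24 h at 37C to titrated compounds. Fixed, Hoechst-stained; gated GFP peak intensity by laser scanning cytometry, normalized to DMSO (0%) and 57.5 uM 5-azacytidine (100%).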

Row | Structure (SMILES) | activation
1 | NC(=S)c1ccc[n+]([C@@H]2O[C@@H](COP(=O)([O-])OP(=O)(O)OC[C@H]3O[C@@H](n4cnc5c(N)ncnc54)[C@H](OP(=O)(O)O)[C@@H]3O)C(O)C2O)c1 (some centres not stated) | -2.21% (inactive)
2 | Cc1[nH]c(=O)c(C#N)cc1-c1ccncc1 | 7.4% (inactive) and -9.21% (inactive) and 7.59% (inactive)
3 | O=Nc1ccc2oc(=O)ccc2c1 | -33.9% (inactive)
4 | COc1ccccc1N1CCN(CCCNc2cc(=O)n(C)c(=O)n2C)CC1 | 16.7% (inactive) and -11.6% (inactive) and 14.7% (inactive)
5 | CNC(=O)Oc1ccc2c(c1)[C@]1(C)CCN(C)[C@@H]1N2C | -31.1% (inactive) and -29.5% (inactive) and 2.6% (inactive)
6 | O=c1ccc2c(OCCCCc3ccccc3)c3ccoc3cc2o1 | -37.4% (inactive)
7 | CC(C)NCC(O)COc1cccc2[nH]ccc12 (configuration not stated) | -9.6% (inactive) and -5.67% (inactive) and -6.98% (inactive)
8 | N.N.N.N.N.N.N.N.N.N.N.N.N.N.O.O.[Ru+4].[Ru+5].[Ru+5] | 4.58% (inactive)
9 | CN1CCC2(CCN3CCc4c(oc5ccccc45)C3C2)N(C)C1=O (configuration not stated) | -14.7% (inactive)
10 | CCNc1nc2c(ncn2[C@H]2C[C@H](O)[C@@H](CO)O2)c(=O)[nH]1 | 9.4% (inactive) and 5.67% (inactive)
11 | N=C(N)c1ccc(N)cc1 | -28.3% (inactive)
12 | CN1CCC[C@@H]1Cc1c[nH]c2ccc(CCS(=O)(=O)c3ccccc3)cc12 | 8.47% (inactive) and -10.4% (inactive) and 2.33% (inactive)
